# Data as given in PubChem BioAssay (EPA / NIEHS).
# Inconclusive results are not listed. The source made the active and inactive calls. Rule for the calls, unless noted: active = hit-call score of the fitted dose curve at least 0.9, where 1 is the maximum; inactive = score below 0.9.
# Read-out: not listed separately
# Experiment: CEETOX_H295R_OHPROG_noMTC: CeeTox H295R High-throughput Steroidogenesis Assay for OH-Progesterone (OHPROG), maximum tolerated concentration (MTC) filtered results only (AID 2283914)
# Conditions: actives raise or lower the signal
# In short: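 Analysis uses all tested concentrations, without maximum-tolerated-concentration screening by MTT. H295R cells, forskolin-primed (10 uM, 48 h), receive chemical for 48 h; hormone in medium measured by HPLC-MS/MS, with bidirectional curve fitting against DMSO.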
row,Compound,outcome
1,CCCCCCCCOC(=O)c1ccccc1C(=O)OCCCCCCCC,inactive
2,O=C(O)C(F)(F)C(F)(F)C(F)(F)C(F)(F)C(F)(F)C(F)(F)C(F)(F)C(F)(F)C(F)(F)F,inactive
3,Oc1c(Cl)c(Cl)c(Cl)c(Cl)c1Cl,inactive
4,CCCCCCOC(=O)c1ccccc1C(=O)OCCCCCC,inactive

# Read-out: not listed separately
# Experiment: CEETOX_H295R_CORTISOL_noMTC: CeeTox H295R High-throughput Steroidogenesis Assay for Cortisol, maximum tolerated concentration (MTC) filtered results only (AID 2283916)
# Conditions: actives raise or lower the signal
# In short: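 H295R adrenal cells were pre-stimulated 48 h with 10 uM forskolin, then exposed 48 h to test chemical in 0.1% DMSO. Medium cortisol was measured by MTBE extraction and HPLC-MS/MS; bidirectional fit versus DMSO, concentrations not MTC-filtered.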
row,Compound,outcome
1,O=C(O)C(F)(F)C(F)(F)C(F)(F)C(F)(F)C(F)(F)C(F)(F)C(F)(F)C(F)(F)C(F)(F)F,inactive
2,Oc1c(Cl)c(Cl)c(Cl)c(Cl)c1Cl,inactive
3,CCCCCCOC(=O)c1ccccc1C(=O)OCCCCCC,inactive

# Read-out: not listed separately
# Experiment: CEETOX_H295R_CORTIC_noMTC: CeeTox H295R High-throughput Steroidogenesis Assay for Corticosterone (CORTIC), maximum tolerated concentration (MTC) filtered results only (AID 2283917)
# Conditions: actives raise or lower the signal
# In short: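 Forskolin-stimulated (10 uM, 48 h) H295R cells are dosed 48 h with chemical in DMSO (0.1% final); corticosterone change is quantified by HPLC-MS/MS and fitted bidirectionally against DMSO, unfiltered for MTT-derived MTC.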
row,Compound,outcome
1,O=C(O)C(F)(F)C(F)(F)C(F)(F)C(F)(F)C(F)(F)C(F)(F)C(F)(F)C(F)(F)C(F)(F)F,inactive
2,Oc1c(Cl)c(Cl)c(Cl)c(Cl)c1Cl,inactive
3,CCCCCCOC(=O)c1ccccc1C(=O)OCCCCCC,inactive

# Read-out: not listed separately
# Experiment: CEETOX_H295R_DOC_noMTC: CeeTox H295R High-throughput Steroidogenesis Assay for DOC, maximum tolerated concentration (MTC) filtered results only (AID 2283918)
# Conditions: actives raise or lower the signal
# In short: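 H295R cells prestimulated 48 h with 10 uM forskolin, then exposed 48 h to test chemical (0.1% DMSO final). Medium 11-deoxycorticosterone extracted with MTBE, quantified by HPLC-MS/MS; bidirectional fit versus DMSO, concentrations not MTC-filtered.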
row,Compound,outcome
1,O=C(O)C(F)(F)C(F)(F)C(F)(F)C(F)(F)C(F)(F)C(F)(F)C(F)(F)C(F)(F)C(F)(F)F,inactive
2,Oc1c(Cl)c(Cl)c(Cl)c(Cl)c1Cl,inactive
3,CCCCCCOC(=O)c1ccccc1C(=O)OCCCCCC,inactive

# Read-out: not listed separately
# Experiment: CEETOX_H295R_PROG_noMTC: CeeTox H295R High-throughput Steroidogenesis Assay for Progesterone (PROG), maximum tolerated concentration (MTC) filtered results only (AID 2283920)
# Conditions: actives raise or lower the signal
# In short: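 Progesterone synthesis in the human adrenal line H295R is measured by HPLC-MS/MS after 48 h chemical exposure following 48 h forskolin (10 uM) stimulation. Activity in either direction is fitted relative to DMSO.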
row,Compound,outcome
1,CCCCCCCCOC(=O)c1ccccc1C(=O)OCCCCCCCC,inactive
2,O=C(O)C(F)(F)C(F)(F)C(F)(F)C(F)(F)C(F)(F)C(F)(F)C(F)(F)C(F)(F)C(F)(F)F,inactive
3,Oc1c(Cl)c(Cl)c(Cl)c(Cl)c1Cl,inactive

# Molecular target: PGR (gene 5241) (UniProt P06401)
# Experiment: TOX21_PR_BLA_Followup_Agonist_ratio: Tox21 HEK293 Progesterone Receptor (PR) Agonism Beta-lactamase Follow-Up Assay, Ratio (AID 2283933; active = hit-call score of the fitted dose curve at least 0.9, where 1 is the maximum)
# Conditions: not given
# Experimental: TOX21_PR_BLA_Followup is a secondary assay for specificity for the TOX21_PR_BLA_Agonist assay. To differentiate true PR agonists from cytotoxic substances, this follow up assay is multiplexed with a cell viability assay. The compounds were also tested for auto fluorescence that may interfere with the biological target readout resulting in potential false positives and/or negatives. To identify the compounds that stimulate PR signaling, a PR-UAS-bla GripTite cell line i.e. PR-UAS-bla HEK293T (Invitrogen, Carlsbad, CA, USA) containing a beta-lactamase reporter gene under the control of an UAS response element was used to screen Tox21 10K compound library. The cytotoxicity of the Tox21 compound library against the PR-bla cell line was tested in parallel by measuring the cell viability using CellTiter-Glo assay in the same wells. TOX21_PR_BLA_Followup_Agonist_ratio is an assay readout measuring reporter gene via receptor activity and designed using inducible reporter (beta lactamase induction) detected with GAL4 b-lactamase reporter gene. The signal is derived from the ratio of cleaved (ch2) to uncleaved (ch1) reporter gene substrate used as the measure of target activity.Data from the assay component TOX21_PR_BLA_Followup_Agonist_ratio was analyzed into 1 assay endpoint. This assay endpoint, TOX21_PR_BLA_Followup_Agonist_ratio, was analyzed in the positive analysis fitting direction relative to DMSO as the negative control and baseline of activity. […] Furthermore, this assay endpoint can be referred to as a primary readout, because this assay has produced multiple assay endpoints where this one serves a reporter gene function. […]
# Assay Protocol: PR-UAS-bla HEK 293T cells were dispensed at 3,000 cells/5 uL of assay medium containing 2% charcoal stripped FBS per well into black wall/clear-bottom 1536-well plates using a Multidrop Combi (ThermoFisher Scientific, Waltham, MA) dispenser. […] After the plates were incubated at room temperature for 2 hours, fluorescence intensity was measured by an Envision plate reader (PerkinElmer, Shelton, CT).
# Sequence of PGR (gene 5241) (P06401 whole entry, looked up): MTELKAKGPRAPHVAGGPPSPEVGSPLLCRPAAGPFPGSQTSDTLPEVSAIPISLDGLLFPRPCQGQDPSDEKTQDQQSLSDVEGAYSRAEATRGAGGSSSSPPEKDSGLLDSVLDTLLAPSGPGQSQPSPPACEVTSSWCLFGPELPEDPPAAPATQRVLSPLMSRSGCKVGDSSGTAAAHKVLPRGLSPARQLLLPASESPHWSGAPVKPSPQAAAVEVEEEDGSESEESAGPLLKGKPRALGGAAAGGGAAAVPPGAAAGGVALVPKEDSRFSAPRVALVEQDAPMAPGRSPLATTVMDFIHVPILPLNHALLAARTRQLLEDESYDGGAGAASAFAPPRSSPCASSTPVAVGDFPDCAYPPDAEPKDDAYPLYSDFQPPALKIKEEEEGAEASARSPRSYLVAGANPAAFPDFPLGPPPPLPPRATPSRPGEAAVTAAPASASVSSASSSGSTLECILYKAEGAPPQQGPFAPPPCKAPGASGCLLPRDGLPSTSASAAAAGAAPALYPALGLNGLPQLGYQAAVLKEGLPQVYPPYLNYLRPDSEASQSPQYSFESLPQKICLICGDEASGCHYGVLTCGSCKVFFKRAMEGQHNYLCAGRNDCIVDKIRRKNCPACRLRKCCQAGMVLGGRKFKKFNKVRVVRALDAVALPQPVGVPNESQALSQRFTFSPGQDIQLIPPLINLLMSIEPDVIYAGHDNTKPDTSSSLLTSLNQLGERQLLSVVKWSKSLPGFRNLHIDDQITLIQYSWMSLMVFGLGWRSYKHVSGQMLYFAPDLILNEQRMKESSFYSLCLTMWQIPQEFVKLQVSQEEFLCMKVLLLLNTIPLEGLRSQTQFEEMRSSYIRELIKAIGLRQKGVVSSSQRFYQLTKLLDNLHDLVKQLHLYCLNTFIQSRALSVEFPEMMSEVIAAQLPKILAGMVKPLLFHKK
Compound,AC50,outcome
CCC(=O)O[C@H]1CC[C@H]2[C@@H]3CCC4=CC(=O)CC[C@]4(C)[C@H]3CC[C@]12C,12 µM (active),
N#Cc1ccc(N(CC(N)=O)CC(F)(F)F)cc1C(F)(F)F,,inactive
CC(C)(O)C(=O)Nc1ccc([N+](=O)[O-])c(C(F)(F)F)c1,,inactive

# Molecular target: PGR (gene 5241) (UniProt P06401)
# Experiment: TOX21_PR_BLA_Followup_Antagonist_ratio: Tox21 HEK293 Progesterone Receptor (PR) Antagonism Beta-lactamase Follow-Up Assay, Ratio (AID 2283934; active = hit-call score of the fitted dose curve at least 0.9, where 1 is the maximum;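 note: PR-UAS-bla HEK293T cells stimulated with 1 nM R5020 agonist for 16 hr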)
# Conditions: not given
# In short: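 Measured in PR-UAS-bla HEK293T cells co-treated with compound and 1 nM promegestone for 16 hr; beta-lactamase ratio read after 2 h FRET substrate loading, with parallel CellTiter-Glo cytotoxicity.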
Compound,outcome,AC50
CCC(=O)O[C@H]1CC[C@H]2[C@@H]3CCC4=CC(=O)CC[C@]4(C)[C@H]3CC[C@]12C,inactive,
C[C@]12CCC(=O)C=C1CC[C@@H]1[C@@H]2CC[C@]2(C)C(=O)CC[C@@H]12,,9.75 µM (active)
N#Cc1ccc(N(CC(N)=O)CC(F)(F)F)cc1C(F)(F)F,,46.1 µM (active)
ClC(Cl)=C(c1ccc(Cl)cc1)c1ccc(Cl)cc1,,24.9 µM (active)
C[C@]12CCC(=O)C=C1CC[C@@H]1[C@@H]2CC[C@@]2(C)[C@H]1CC[C@]2(C)O,inactive,
Oc1ccc(C(c2ccc(O)cc2)(C(F)(F)F)C(F)(F)F)cc1,,53.5 µM (active)
CCCCCCCCCc1ccc(O)cc1,,68.3 µM (active)
Clc1ccc(C(c2ccccc2Cl)C(Cl)(Cl)Cl)cc1 (centres undefined),,12.7 µM (active)
ClC1=C(Cl)[C@]2(Cl)[C@@H]3[C@@H]4C[C@@H]([C@H]5O[C@@H]45)[C@@H]3[C@@]1(Cl)C2(Cl)Cl,,20.3 µM (active)
CC(C)(c1ccccc1)c1ccc(O)cc1,,32.7 µM (active)
